Beta2AR agonist: agonists of human beta-2 adrenergic receptor inducing internalization. P07550. Am2.2-beta2AR cells, FAP receptor internalization, flow cytometry. response, % (test concentration not listed). 340,000 compounds, 0.43% hits. AID 504454;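 active = response above a set limit, near 3 SD of response in nonfluorescent compounds, cut at about 42% in these data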
dFosB act: mouse delta FosB homodimer activation; P13346; purified delta FosB, TAMRA-CDK5 oligo fluorescence polarization; percent of positive-control signal above neutral wells; activation, % at 25 µM; 340,000 compounds, 0.99% hits; AID 493131;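 active = mean activation above about 17%, with every replicate also reaching it, limit read from the data, passing the limit was not always enough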
Target sequence (P13346 whole entry, looked up): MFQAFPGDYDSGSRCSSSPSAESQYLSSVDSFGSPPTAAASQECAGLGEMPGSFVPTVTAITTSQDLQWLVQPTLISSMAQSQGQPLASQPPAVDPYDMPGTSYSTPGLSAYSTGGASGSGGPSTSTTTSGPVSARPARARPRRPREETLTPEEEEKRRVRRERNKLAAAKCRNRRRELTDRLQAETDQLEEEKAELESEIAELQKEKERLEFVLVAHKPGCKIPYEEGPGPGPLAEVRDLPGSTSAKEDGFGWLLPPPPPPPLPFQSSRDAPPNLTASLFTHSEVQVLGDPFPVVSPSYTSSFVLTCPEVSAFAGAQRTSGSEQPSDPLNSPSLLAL
Dyrk1A ADPGlo: blocks rat Dyrk1A kinase activity | Q63470 | ADP-Glo luminescence, NFATc1 peptide | inhibition, % at 12.5 µM | 310,000 compounds, 0.43% hits; in the data active = inhibition above about 50%;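 note: plate controls were vehicle with enzyme for no effect and no enzyme for full effect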
A1 inh: inhibitors of the anti-apoptotic protein A1, read as caspase activation; MEF A1-2A-BIM cells, Caspase-Glo 3/7 luminescence, 3 h; percent of clofoctol response, vehicle zero; caspase activation, % (test concentration not listed); 330,000 compounds, 0.066% hits;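 active = over half of replicate activation scores above 10%, or exactly half above 10 with the replicate mean above 10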
ADP-Glo artifact: ADP-Glo luciferase interference, Dyrk1A counter-screen | shares compounds with Dyrk1A ADPGlo | ADP-Glo luciferase artifact assay, no Dyrk1A, luminescence | AC50, µM (titrated, usually from 12 µM), without a hit: at the highest dose activity change, negative = inhibition | 1,300 tested, under 10 active | AID 588348;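 active = fitted half-maximal dose AC50 no more than ten times the top valid tested dose, with luminescence dropping as dose rises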
Active calls of the source: *; ? = inconclusive; . = not tested or not shown; ! = not confirmed by another sample. Compounds with a hit are over-represented: about 1.6% of the library has one in this group of screens.

SMILES	Beta2AR agonist	dFosB act	Dyrk1A ADPGlo	A1 inh	ADP-Glo artifact
COc1cc(-c2oc3cc(O)cc(O)c3c(=O)c2O[C@@H]2O[C@H](COC3O[C@@H](C)[C@H](O)[C@@H](O)[C@H]3O)[C@@H](O)[C@H](O)[C@H]2O)ccc1O (stereo partly drawn)	24	-1	71*	2	7%
O=C(Nc1ccc(Cl)c([N+](=O)[O-])c1)Nc1nc2ccccc2s1	.	.	.	0	.
CC(=O)Nc1ccc2nc(NC(=O)COc3ccc([N+](=O)[O-])cc3)sc2c1	0	4	-2	-1	.
CC(Sc1nc(-c2ccccc2)cc(C(F)(F)F)n1)C(=O)O (stereo not drawn)	6	-7	0	-1	.
COc1ccc(-c2ccc(=O)n(Cc3cccc([N+](=O)[O-])c3)n2)cc1	2	-15	64*	0	7%
N#Cc1cc(Oc2ccccc2)c(-n2nnc3ccccc32)cc1C#N	5	3	-2	0	.
CSc1ccccc1NC(=O)CSc1nncs1	-15	-3	-4	0	.
C/C(=C\c1ccccc1)C(=O)Nc1ccc(Cl)cn1	-8	-1	15	-3	.
O=C(Nc1cnccn1)Nc1ccccc1F	1	-1	.	0	.
COc1ccc2[nH]c(C(=O)N/N=C/c3ccccc3OC)cc2c1	7	-11	63*	-1	10%
COc1ccc(-c2[nH]ncc2-c2ccc3c(c2)OCCO3)c(O)c1	-5	-6	60*	1	2%
O=c1c(O[C@@H]2O[C@H](CO)C(O)C2O)c(-c2ccc(O)c(O)c2)oc2cc(O)cc(O)c12 (stereo partly drawn)	3	1	64*	0	13%
Nc1cc(S(=O)(=O)N2CCOCC2)ccc1Oc1cccc(Br)c1	9	-9	1	.	.
CC1CCc2c(C(=O)Nc3cccc(-c4nn[nH]n4)c3)csc2C1 (stereo not drawn)	-22	-12	67*	-1	10%
COc1ccc(OC)c(C2c3[nH]c4ccccc4c3C[C@H]3C(=O)N(C4CC4)CC(=O)N23)c1 (stereo partly drawn)	-3	-2	2	-1	.
S=C(c1cn(CCOc2ccccc2)c2ccccc12)N1CCCC1	-4	7	-2	0	.
COc1ccc(-n2ccc(-c3nn(-c4cccc(C(F)(F)F)c4)ccc3=O)n2)cc1	2	-1	51*	0	6%
O=c1c(OC2OC(CO)C(O)C(O)C2O)c(-c2ccc(O)c(O)c2)oc2cc(O)cc(O)c12 (stereo not drawn)	16	9	75*	1	9%
N=C(N)N=Nc1c(O)[nH]c2ccc(Br)cc12	3	16	63*	0	8%
COc1cc(-c2cn(S(=O)(=O)c3cccc4nsnc34)nc2N)cc(OC)c1OC	-1	1	83*	0	10%
CCOCCCNC(=O)/C(C#N)=C/c1cc(Br)c(O)c(Br)c1	28	-7	55*	.	11%
O=C(Cc1cccc2ccccc12)NCCOc1ccccc1F	2	3	-1	-1	.
CN(Cc1ccccc1)C(=O)CCC1CCN(S(C)(=O)=O)CC1	4	-10	-9	-1	.
CCN1C[C@@H]2[C@@H]3C(=O)N(Cc4ccccc4)C(=O)[C@@H]3[C@](CC)(C1=O)N2C(=O)c1ccc(Cl)c(Cl)c1	-3	-7	-5	.	.
CCN(CC)CCn1c2ccccc2c(=O)c2c(O)ccc(O)c21	-2	-5	85*	.	7%
SMILES	Beta2AR agonist	dFosB act	Dyrk1A ADPGlo	A1 inh	ADP-Glo artifact
CCN(CC)c1c([N+](=O)[O-])c(=O)sc2ccccc12	-3	2	53*	-2	7%
CCOC(=O)C[C@H]1c2cc(C(F)(F)F)ccc2S(=O)(=O)N1C(C)C	-5	4	54*	0	12%
Cc1nc(COc2ccccc2Cl)sc1-c1ccnc(N)n1	-10	-24	79*	0	10%
CCN1CCN(Cc2ccc(NC(=O)c3cc(NC(=O)c4nccnc4N)cc(OC)c3)cc2C(F)(F)F)CC1	-2	-32	55*	-1	9%
O=C(NN1C(=O)/C(=C/c2ccc(O)c([N+](=O)[O-])c2)SC1=S)c1ccccc1Cl	7	-3	74*	0	10%
CCOC(=O)C(Cc1ccc(O)cc1)NC(=O)CCc1c[nH]c2ccccc12 (stereo not drawn)	5	-7	51*	?	12%
CCCCCCCCCCCCN1[C@@H](CC(=O)OC)c2cc(C(F)(F)F)ccc2S1(=O)=O	4	-7	53*	-2	12%
CCOC(=O)C[C@H]1c2cc(F)ccc2S(=O)(=O)N1C(C)C	3	1	2	2	.
O=C(c1ccc(OC2CCN(Cc3cccc(F)c3)CC2)cc1)N1CCCCC1	4	-13	-4	0	.
CC(C(=O)N1c2ccccc2CC1C)N1CCN(S(=O)(=O)c2ccccc2F)CC1 (stereo not drawn)	-4	-13	2	0	.
O=C(Nc1cccc(Br)c1)c1ccc(OC2CSC2)cc1	.	.	.	0	.
O=c1oc(-c2ccc(O)c(O)c2)cc2cc(O)cc(O)c12	17	4	73*	.	7%
O=C1C(Nc2ccc(O)cc2)=C/C(=N/S(=O)(=O)c2cccs2)c2ccccc21	61*	-15	70*	.	4%
Cc1nn(C)c(Sc2ccccc2N)c1[N+](=O)[O-]	3	-3	-4	0	.
COc1cc(NS(=O)(=O)c2ccc(NC(=S)NC(=O)/C=C/c3ccc(OC)c(OC)c3)cc2)ncn1	7	2	-6	0	.
CC(=O)Nc1ccc2sc(NC(=O)CN3CCOCC3)nc2c1	-2	-3	-7	1	.
CCN1CCN(Cc2ccc(NC(=O)c3ccc(C)c(NC(=O)N4CCNC4=O)c3)cc2C(F)(F)F)CC1	13	-34	54*!	0	7%
COc1cccc(C2c3[nH]c4ccccc4c3C[C@H]3C(=O)N(C4CC4)CC(=O)N23)c1 (stereo partly drawn)	10	-7	-2	-1	.
CCC1(c2ccccc2)NC(=O)N(CC(=O)Nc2ccc3c(C)cc(=O)oc3c2)C1=O (stereo not drawn)	21	-9	.	0	.
COc1ccc2c(c1)CCc1cn3nc(C)cc3nc1-2	2	-9	81*	-1	10%
Cc1cccc(C)c1NC(=O)CN1CCc2ccccc2C1	-1	-2	1	0	.
Cc1ccc(O)c(NC(=O)c2cc(-c3cccs3)on2)c1	13	16	-7	-4	.
Cc1cc(C)c(C(=O)N(C)C2CCCN(Cc3ccccc3F)C2)o1 (stereo not drawn)	14	2	0	1	.
Cc1cc(C)c(S(=O)(=O)/N=C2\C=C(Nc3ccc(C(=O)O)cc3)C(=O)c3ccccc32)c(C)c1	14	-17	69*	0	7%
C=CCn1c(C2CC2)n[nH]c1=S	3	-2	-2	0	.
Oc1ccc(-c2csc(-c3ccccc3)n2)cc1O	1	-7	55*	-1	7%
c1nc2sc3c(c2c2nnnn12)CCCC3	-12	-1	50*	0	8%
COc1cc(/C=C2\SC(N)=NC2=O)cc(Cl)c1O	16	2	61*	1	10%
O=C(Cn1nnc(-c2ccccc2)n1)NCc1cccs1	-3	-6	-1	1	.

High-throughput results as filed in PubChem BioAssay.
